Results from the supplement of paper PMC8975748.
Structures can show the parent of a compound that is named as a salt.

Test system: Saccharomyces cerevisiae BY4741 SeMeCo community
Assay: z-score of subpopulation abundance vs DMSO median, subpopulation auxotrophic for H; higher = larger share of this subpopulation than in DMSO controls
Details: 10 µM; 24 h; SM minimal medium; subpopulation (auxotrophy): H
Procedure: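 Fluorescent four-plasmid SeMeCo (self-establishing metabolically cooperating S. cerevisiae BY4741 community; plasmids pH-mRuby2, pL-mWasabi, pU-eCFP, pM-TagRFP657) was grown 24 h in minimal SM medium with each Selleck FDA-approved drug at 10 µM in 384-well plates. Cells were fixed and imaged by high-content confocal microscopy. For each auxotrophic subpopulation (and the prototroph), a z-score gives the deviation from the DMSO vehicle-control population median.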

Row | Compound | z-score of subpopulation abundance
1 | O=C1CCc2ccc(OCCCCN3CCN(c4cccc(Cl)c4Cl)CC3)cc2N1 [Aripiprazole] | 0.82
2 | COc1ccccc1OCC(O)CN1CCN(CC(=O)Nc2c(C)cccc2C)CC1 (stereo not given) [Ranolazine 2HCl] | 0.04
3 | CN1CCN(C2=Nc3cc(Cl)ccc3Nc3ccccc32)CC1 [Clozapine] | -0.49
4 | C[C@@H]1O[C@@H]1P(=O)(O)O [Fosfomycin Disodium] | 0.63
5 | CC[N+](CC)(CC)CC [Tetraethylammonium bromide] | -0.73
6 | CCCN1CCCC[C@H]1C(=O)Nc1c(C)cccc1C [Ropivacaine HCl] | -0.94
7 | CC(C(=O)O)c1ccc2c(c1)CC(=O)c1ccccc1S2 (stereo not given) [Zaltoprofen] | 0.04
8 | Cc1cc(-n2c(=O)[nH]c(=O)n(C)c2=O)ccc1Oc1ccc(SC(F)(F)F)cc1 [Toltrazuril] | 0.2
9 | CC1CCc2cc(F)cc3c(=O)c(C(=O)O)cn1c23 (stereo not given) [Flumequine] | -1
10 | CCOC(=O)c1ccc(N)cc1 [Benzocaine] | 0.27
11 | C[C@]12CC[C@@H]3c4ccc(O)cc4CC[C@H]3[C@@H]1C[C@@H](O)[C@@H]2O [Estriol] | 0.24
12 | CO[C@@]1(NC(=O)C(C(=O)O)c2ccc(O)cc2)C(=O)N2C(C(=O)O)=C(CSc3nnnn3C)CO[C@@H]21 (stereo not given in full) [Latamoxef sodium] | 0.8
13 | NC(=O)c1cn(Cc2c(F)cccc2F)nn1 [Rufinamide] | 0.5
14 | C=C[C@H]1CN2CC[C@H]1C[C@@H]2[C@@H](O)c1ccnc2ccc(OC)cc12 [Quinidine sulfate] | 0.89
15 | OCCN(CCO)c1nc(N2CCCCC2)c2nc(N(CCO)CCO)nc(N3CCCCC3)c2n1 [Dipyridamole] | 3.18
16 | CCCN1C[C@H](C)[C@@H](O)[C@](C)(O)[C@@H](CC)OC(=O)[C@H](C)[C@@H](O[C@H]2C[C@@](C)(OC)[C@@H](O)[C@H](C)O2)[C@H](C)[C@@H](O[C@@H]2O[C@H](C)C[C@H](N(C)C)[C@H]2O)[C@](C)(O)C[C@H]1C [Gamithromycin] | 2.25
17 | Cc1nc2n(c(=O)c1CCN1CCC(c3noc4cc(F)ccc34)CC1)CCCC2O (stereo not given) [Paliperidone] | -0.95
18 | CN[C@@H]1[C@@H](O[C@H]2O[C@H](CO)[C@@H](N)[C@H](O)[C@H]2O)OC2C[C@@H](N)[C@@H](O[C@H]3[C@H](O)[C@@H](O)[C@H](N)C[C@@H]3N)OC2[C@@H]1O (stereo not given in full) [Apramycin Sulfate] | -0.41
19 | Cc1ccc(Sc2ccccc2N2CCNCC2)c(C)c1 | -0.02
20 | Nc1c(CC(=O)O)cccc1C(=O)c1ccccc1 [Amfenac Sodium Monohydrate] | -0.38

Row | Compound | z-score of subpopulation abundance
21 | CC[C@H]1OC(=O)[C@H](C)[C@@H](O[C@H]2C[C@@](C)(OC)[C@@H](O)[C@H](C)O2)[C@H](C)[C@@H](O[C@@H]2O[C@H](C)C[C@H](N(C)C)[C@H]2O)[C@](C)(O)C[C@@H](C)CN[C@H](C)[C@@H](O)[C@]1(C)O [Azathramycin] | 0.33
22 | CC[C@H]1OC(=O)[C@H](C)[C@@H](O[C@H]2C[C@@](C)(OC)[C@@H](O)[C@H](C)O2)[C@H](C)[C@@H](O[C@@H]2O[C@H](C)C[C@H](N(C)C)[C@H]2O)[C@](C)(O)C[C@@H](C)[C@@H]2N[C@@H](COCCOC)O[C@H]([C@H]2C)[C@]1(C)O [Dirithromycin] | -0.21
23 | CC1(C)S[C@@H]2[C@H](NC(=O)Cc3ccccc3)C(=O)N2[C@H]1C(=O)O [Benzathine penicilline] | 0.18
24 | Clc1ccc(CSC(Cn2ccnc2)c2ccc(Cl)cc2Cl)cc1 (stereo not given) [Sulconazole Nitrate] | 22
25 | CC(=O)N1CCN(c2ccc(OCC3COC(Cn4ccnc4)(c4ccc(Cl)cc4Cl)O3)cc2)CC1 (stereo not given) [Ketoconazole] | 0.08
26 | CN1CCN(CCCN2c3ccccc3Sc3ccc(Cl)cc32)CC1 [Prochlorperazine dimaleate salt] | 1.05
27 | CC1(C)S[C@@H]2[C@H](NC(=O)[C@H](N)c3ccccc3)C(=O)N2[C@H]1C(=O)O [Ampicillin sodium] | -0.9
28 | CCCCCc1ccc(C)cc1O [Amylmetacresol] | -0.64
29 | CCCCNc1ccc(C(=O)OCCN(C)C)cc1 [Tetracaine HCl] | -0.2
30 | O=C1CN2Cc3c(ccc(Cl)c3Cl)N=C2N1 [Anagrelide HCl] | -0.25
31 | Cc1noc(NS(=O)(=O)c2ccc(N)cc2)c1C [Sulfisoxazole] | -0.4
32 | Cc1ncc([N+](=O)[O-])n1CCOC(=O)c1ccccc1 [Metronidazole Benzoate] | -1.17
33 | C[C@@H]1CC(=O)NN=C1c1ccc(NN=C(C#N)C#N)cc1 [Levosimendan] | -0.43
34 | CC[C@@H]1C(=O)OC[C@@H]1Cc1cncn1C [Pilocarpine HCl] | 0.8
35 | CC(=O)NC[C@H]1CN(c2ccc(N3CCOCC3)c(F)c2)C(=O)O1 [Linezolid] | -0.56
36 | CC(=O)Oc1ccc(C(=C2CCCCC2)c2ccc(OC(C)=O)cc2)cc1 [Cyclofenil] | -0.22
37 | Cc1nnc(SCC2=C(C(=O)O)N3C(=O)[C@@H](NC(=O)Cn4cnnn4)[C@H]3SC2)s1 [Cefazolin Sodium] | 1.95
38 | CN1C2CCC1CC(OC(=O)C(O)c1ccccc1)C2 (stereo not given) [Homatropine Bromide] | -0.41
39 | COc1ccc(C(=O)NCc2ccc(OCCN(C)C)cc2)cc1OC [Itopride hydrochloride] | -0.37
40 | CC(C)n1c(/C=C/C(O)CC(O)CC(=O)O)c(-c2ccc(F)cc2)c2ccccc21 (stereo not given) [Fluvastatin Sodium] | 6.45
